Test results published in the supplement of paper PMC12645437, “Orthogonal IMiD-Degron Pairs Induce Selective Protein Degradation in Cells” (ACS Chemical Biology, 2025).
Over roughly 8,300 sequences, “log2 fold change of degron read counts, EGFP-low vs EGFP+ sorted cells (limma voom), compound-induced degradation” has its median near -1.1; the highest 2% begin near 3.2. The entries come from a sample that favours the highest values as a whole.

Target: T1, CRBN, Q96SW2
T1 chain: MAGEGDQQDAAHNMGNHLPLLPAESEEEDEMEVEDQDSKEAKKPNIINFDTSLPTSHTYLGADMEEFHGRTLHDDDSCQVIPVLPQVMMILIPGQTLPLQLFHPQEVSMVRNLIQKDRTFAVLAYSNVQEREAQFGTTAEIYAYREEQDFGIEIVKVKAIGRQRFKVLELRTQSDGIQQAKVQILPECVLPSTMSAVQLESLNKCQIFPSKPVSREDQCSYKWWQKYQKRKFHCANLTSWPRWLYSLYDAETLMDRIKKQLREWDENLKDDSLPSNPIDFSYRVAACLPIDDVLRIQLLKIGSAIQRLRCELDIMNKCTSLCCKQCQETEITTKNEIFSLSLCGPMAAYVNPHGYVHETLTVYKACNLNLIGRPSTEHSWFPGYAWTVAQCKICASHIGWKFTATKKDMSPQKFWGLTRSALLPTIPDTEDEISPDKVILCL
Experiment: log2 fold change of degron read counts, EGFP-low vs EGFP+ sorted cells (limma voom), compound-induced degradation; higher = more compound-induced degradation of the degron-EGFP fusion; degrons are variants of IKZF1/3 zinc finger 2; compound dose not given here
Details: Jurkat, 18 h

[1] = compound: compound 19 (5-tert-butyl-thalidomide)
[2] = compound: compound 22 (5-morpholino-thalidomide)
[3] = compound: compound 33 (diphenyl IMiD analogue)
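Note: pooled lentiviral library of zinc finger degron-EGFP fusions in mCherry-positive Jurkat cells, FACS-sorted after compound exposure, with degron abundance counted by next-generation sequencing.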

Row | Sequence | log2 fold change of degron read counts [1] | log2 fold change of degron read counts [2] | log2 fold change of degron read counts [3] | log2 fold change of degron read counts (compound: thalidomide)
1 | FKCEICGRAFTQKGNLLRHIKL [46F_47K_49E_50I_52G_53R_54A_55F_67L_, Q9UKT9] | -2.33 | -3.03 | -3.25 | -2.08
2 | FTCDVCGADFTQKGNLLRHIKL [46F_47T_49D_50V_52G_53A_54D_55F_67L_, Q9UKT9] | -2.29 | -1.84 | -2.04 | -2.29
3 | FMCEVCGAFFTQKGNLLRHIKL [46F_47M_49E_50V_52G_53A_54F_55F_67L_, Q9UKT9] | -2.24 | -2.24 | 0.504 | -1.37
4 | FCCNQCGRAFTQKGNLLRHIKL [46F_47C_49N_50Q_52G_53R_54A_55F_67L_, Q9UKT9] | -2.96 | -3.3 | -2.71 | -2.65
5 | FGCDVCGAEFTQKGNLLRHIKL [46F_47G_49D_50V_52G_53A_54E_55F_67L_, Q9UKT9] | -1.81 | -1.82 | -1.14 | -1.84
6 | FCCPICGRMFTQKGNLLRHIKL [46F_47C_49P_50I_52G_53R_54M_55F_67L_, Q9UKT9] | -0.211 | -0.371 | 0.994 | 0.267
7 | FQCNQCGHEFTQKGNLLRHIKL [46F_47Q_49N_50Q_52G_53H_54E_55F_67L_, Q9UKT9] | -3.09 | -3.12 | -3.48 | -3.28
8 | LCCNQCGFWCTQKGNLLRHIKL [46L_47C_49N_50Q_52G_53F_54W_55C_67L_, Q9UKT9] | -0.952 | -1.34 | -1.18 | -1.07
9 | FQCDVCGAAFTQKGNLLRHIKL [46F_47Q_49D_50V_52G_53A_54A_55F_67L_, Q9UKT9] | 0.909 | 1.9 | 0.606 | 2.84
10 | FMCEQCGATFTQKGNLLRHIKL [46F_47M_49E_50Q_52G_53A_54T_55F_67L_, Q9UKT9] | -2.84 | -2.15 | 0.0969 | -1.3
11 | FLCPICGHCFTQKGNLLRHIKL [46F_47L_49P_50I_52G_53H_54C_55F_67L_, Q9UKT9] | -2.45 | -2.17 | -1.87 | -1.49
12 | FECPICGRGFTQKGNLLRHIKL [46F_47E_49P_50I_52G_53R_54G_55F_67L_, Q9UKT9] | -1.82 | -2.41 | -0.354 | 0.562
13 | FICEICGAAFTQKGNLLRHIKL [46F_47I_49E_50I_52G_53A_54A_55F_67L_, Q9UKT9] | 0.759 | 2.95 | 2.44 | 3.09
14 | FYCEICGAAFTQKGNLLRHIKL [46F_47Y_49E_50I_52G_53A_54A_55F_67L_, Q9UKT9] | 3.59 | 3.59 | 2.92 | 1.64
15 | FVCEICGAAFTQKGNLLRHIKL [46F_47V_49E_50I_52G_53A_54A_55F_67L_, Q9UKT9] | 1.93 | 2.89 | 2.35 | 3.15
16 | FQCEICGAAFTQKGNLLRHIKL [46F_47Q_49E_50I_52G_53A_54A_55F_67L_, Q9UKT9] | 2.89 | 2.79 | 2.34 | 3.64
17 | FECPICGHSFTQKGNLLRHIKL [46F_47E_49P_50I_52G_53H_54S_55F_67L_, Q9UKT9] | -2.78 | -2.96 | -1.75 | -1.65
18 | FYCEQCGATFTQKGNLLRHIKL [46F_47Y_49E_50Q_52G_53A_54T_55F_67L_, Q9UKT9] | 0.368 | 2.41 | 0.941 | -1.4
19 | FSCEICGAYFTQKGNLLRHIKL [46F_47S_49E_50I_52G_53A_54Y_55F_67L_, Q9UKT9] | 2.46 | 1.44 | 1.69 | 0.848
20 | FLCPVCGACFTQKGNLLRHIKL [46F_47L_49P_50V_52G_53A_54C_55F_67L_, Q9UKT9] | 0.241 | -0.146 | 1.72 | 1.62
21 | FNCPVCGACFTQKGNLLRHIKL [46F_47N_49P_50V_52G_53A_54C_55F_67L_, Q9UKT9] | 1.6 | 0.504 | 1 | -0.0222
22 | FVCPQCGACFTQKGNLLRHIKL [46F_47V_49P_50Q_52G_53A_54C_55F_67L_, Q9UKT9] | -1.94 | -0.402 | 0.593 | 0.301
23 | FQCPQCGACFTQKGNLLRHIKL [46F_47Q_49P_50Q_52G_53A_54C_55F_67L_, Q9UKT9] | -1.4 | 0.844 | 0.805 | 3.26
24 | FQCPVCGACFTQKGNLLRHIKL [46F_47Q_49P_50V_52G_53A_54C_55F_67L_, Q9UKT9] | 0.553 | 2.77 | 2.39 | 3.46
25 | FKCPVCGACFTQKGNLLRHIKL [46F_47K_49P_50V_52G_53A_54C_55F_67L_, Q9UKT9] | -0.716 | -1.95 | -2.51 | -0.832
26 | FHCPVCGACFTQKGNLLRHIKL [46F_47H_49P_50V_52G_53A_54C_55F_67L_, Q9UKT9] | 2.42 | 2.44 | 2.11 | 0.528
27 | FYCNVCGACFTQKGNLLRHIKL [46F_47Y_49N_50V_52G_53A_54C_55F_67L_, Q9UKT9] | 1.86 | 2.44 | 1.12 | -0.449
28 | FKCPQCGACFTQKGNLLRHIKL [46F_47K_49P_50Q_52G_53A_54C_55F_67L_, Q9UKT9] | -2.36 | -3 | -3.29 | -2.34
29 | FWCPVCGACFTQKGNLLRHIKL [46F_47W_49P_50V_52G_53A_54C_55F_67L_, Q9UKT9] | 3.4 | 3.44 | 2.56 | 1.36
30 | FYCPVCGACFTQKGNLLRHIKL [46F_47Y_49P_50V_52G_53A_54C_55F_67L_, Q9UKT9] | 3.26 | 3.4 | 2.69 | 1.29
